These results are taken from the supplement of paper PMC12494721.

Structures are written as SMILES. Counter-ions that a name gives are not always drawn.

Details in all cases: incubation time: 27 h, anaerobic, 37 °C;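 for the amine columns active = adjusted P below 0.05 in both replicates with a change the same way and a mean fold change under 0.8 or over 1.25; inactive = the rest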
Experiment [1] relates to Clostridium sporogenes DSM 1664. Briefly: growth (OD595) fold change vs plate DMSO controls (fold change (ratio)); higher = more growth. Summed up: (§1)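 Anaerobic 27 h, 37 °C mGAM 96-well cultures were shaken, then read for absorbance at 595 nm. Values were blank-subtracted and corrected for compound background using 20 µM compound solutions in water. A calibration factor of 5 converted them to OD. Growth is the fold change versus the median of plate DMSO controls. Fold changes above 1.5 were set to NA, and values are the mean of 2 biological replicates.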

Experiment [2] deals with Escherichia coli IAI1. Described as above. Summed up:
as §1

Experiment [3] relates to Klebsiella aerogenes DSM 30053. The experiment is described as above. The method, boiled down: as §1
Experiment [4] deals with Ruminococcus gnavus DSM 108212. Described as above. The method, boiled down:
as §1

For experiment [5], the system named is Klebsiella aerogenes DSM 30053. Briefly: fold change of Histamine concentration vs plate DMSO controls (fold change (ratio)); higher = more amine produced, active = hit call of the paper (significant change in both replicates, either direction). Summed up:
(§2)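 Anaerobic mGAM cultures of four gut bacterial strains were grown at 37 °C for 27 h in 80 µL wells, starting at OD 0.1 before 1:1 dilution. Compounds were at 20 µM final (sweeteners 50 µM). Whole cultures were extracted with cold acetonitrile/methanol containing 0.1% formic acid and centrifuged. Amines were quantified by LC–triple-quadrupole MS (dynamic MRM) against external calibration curves and drift-corrected within batch. Each value is the fold change versus plate DMSO controls, averaged over 2 biological replicates.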

Experiment [6] concerns Clostridium sporogenes DSM 1664. Briefly: fold change of Tryptamine concentration vs plate DMSO controls (fold change (ratio)); higher = more amine produced, active = hit call of the paper (significant change in both replicates, either direction). Summed up: as §2
The subject of experiment [7] is Ruminococcus gnavus DSM 108212. Described as above. Summed up: as §2
The test system of experiment [8] is Escherichia coli IAI1. Briefly: fold change of Putrescine concentration vs plate DMSO controls (fold change (ratio)); higher = more amine produced, active = hit call of the paper (significant change in both replicates, either direction). Summed up: as §2
Experiment [9] deals with Klebsiella aerogenes DSM 30053. Described as above. Summed up: as §2
The test system of experiment [10] is Escherichia coli IAI1. Briefly: fold change of Cadaverine concentration vs plate DMSO controls (fold change (ratio)); higher = more amine produced, active = hit call of the paper (significant change in both replicates, either direction). The method, boiled down: as §2
Experiment [11] concerns Klebsiella aerogenes DSM 30053. The experiment is described as above. Summed up: as §2
Experiment [12] deals with Ruminococcus gnavus DSM 108212. Briefly: fold change of 2-Phenylethylamine concentration vs plate DMSO controls (fold change (ratio)); higher = more amine produced, active = hit call of the paper (significant change in both replicates, either direction). Summed up: as §2

With `Oc1ccc(OCc2ccccc2)cc1` [Monobenzone] (20 µM), the growth in experiment [1] was 1.21; in the experiment on Escherichia coli IAI1 [2], 0.897; in experiment [3], 1.11; in experiment [4] it was 1.03. In addition, in experiment [5], the “fold change of Histamine concentration” value was 0.974 (inactive). For the same molecule, the “fold change of Tryptamine concentration” value in [6] is 1.02 (inactive); in experiment [7], 0.872 (inactive). Besides, the “fold change of Putrescine concentration” value in the experiment on Escherichia coli IAI1 [8] is 0.884 (inactive); in experiment [9], 1.01 (inactive). The entries for the “fold change of Cadaverine concentration” value (with Escherichia coli IAI1 [10]; in experiment [11]) were 0.978 (inactive) and 0.996 (inactive), respectively. Besides, the “fold change of 2-Phenylethylamine concentration” value in experiment [12] is 0.828 (inactive).

As for `O=C1NCC2(CCN(CCc3ccccc3)CC2)O1` [Fenspiride hydrochloride] (20 µM), the growth worked out at 1.08 in [1], 0.982 with Escherichia coli IAI1 [2], 1.05 in [3] and 1.03 in experiment [4]. The “fold change of Histamine concentration” value in [5] is 0.89 (inactive). The “fold change of Tryptamine concentration” value is 1.02 (inactive) in experiment [6] and 1.03 (inactive) in [7]. Also, the “fold change of Putrescine concentration” value with Escherichia coli IAI1 [8] is 0.98 (inactive); in experiment [9], 0.973 (inactive). Moreover, the “fold change of Cadaverine concentration” value in the experiment on Escherichia coli IAI1 [10] was 0.994 (inactive); in [11], 1.02 (inactive). Moreover, the “fold change of 2-Phenylethylamine concentration” value in experiment [12] is 0.988 (inactive).

Regarding `CC(C(=O)O)c1ccc(N2Cc3ccccc3C2=O)cc1` (centres undefined) [Indoprofen] (20 µM), the growth was determined as 1.13 in experiment [1], 0.99 in the experiment on Escherichia coli IAI1 [2], 0.973 in experiment [3] and 1.01 in [4]. For the same molecule, in experiment [5], the “fold change of Histamine concentration” value is 1.04 (inactive). Also, the “fold change of Tryptamine concentration” value in [6] was 1.03 (inactive); in experiment [7] it was 1.09 (inactive). The entries for the “fold change of Putrescine concentration” value (in the experiment on Escherichia coli IAI1 [8]; in experiment [9]) were 0.977 (inactive) and 0.993 (inactive), respectively. Besides, the “fold change of Cadaverine concentration” value in the experiment with Escherichia coli IAI1 [10] is 0.998 (inactive); in [11], 0.982 (inactive). In addition, in [12], the “fold change of 2-Phenylethylamine concentration” value is 1.11 (inactive).

As for `CN(C)CCN1C(=O)c2ccccc2N(C)c2ccccc21` [Dibenzepine hydrochloride] (20 µM), the growth was found to be 1.02 in experiment [1], 0.993 in the experiment on Escherichia coli IAI1 [2], 0.972 in experiment [3] and 0.677 in experiment [4]. Besides, in experiment [5], the “fold change of Histamine concentration” value was 1.06 (inactive). The “fold change of Tryptamine concentration” value in [6] was 0.993 (inactive); in experiment [7], 1.03 (inactive). In addition, the “fold change of Putrescine concentration” value (with Escherichia coli IAI1 [8]; in experiment [9]) was 1.01 (inactive) in each case. Moreover, the results for the “fold change of Cadaverine concentration” value (in the experiment with Escherichia coli IAI1 [10]; in experiment [11]) were 1.02 (inactive) and 0.985 (inactive), respectively. Moreover, the “fold change of 2-Phenylethylamine concentration” value in experiment [12] is 1.06 (inactive).

`CO[C@@]1(NC(=O)C2SC(=C(C(N)=O)C(=O)O)S2)C(=O)N2C(C(=O)O)=C(CSc3nnnn3C)CS[C@@H]21` (some centres undefined) [Cefotetan] (20 µM): the growth in experiment [1] worked out at 0; with Escherichia coli IAI1 [2] it was 0.0332; in experiment [3], 0.987; in experiment [4], 1.17. In experiment [5], the “fold change of Histamine concentration” value was 0.528 (active). Also, the “fold change of Tryptamine concentration” value in experiment [6] is 0.0152 (active); in [7], 1.08 (inactive). Moreover, the “fold change of Putrescine concentration” value is 0.606 (inactive) in the experiment with Escherichia coli IAI1 [8] and 0.978 (inactive) in [9]. The “fold change of Cadaverine concentration” value in the experiment on Escherichia coli IAI1 [10] was 2.18 (active); in [11], 1.1 (inactive). The “fold change of 2-Phenylethylamine concentration” value in experiment [12] was 1.1 (inactive).

Consider `N#Cc1ccc(Oc2ccc3c(c2)COB3O)cc1` [Crisaborole] (20 µM), for which the growth in experiment [1] is 1.06; in the experiment on Escherichia coli IAI1 [2] it was 0.983; in [3], 1.02; in experiment [4], 1.12. Besides, in [5], the “fold change of Histamine concentration” value was 0.998 (inactive). The “fold change of Tryptamine concentration” value in experiment [6] is 0.95 (inactive); in experiment [7] it was 0.688 (active). Besides, the “fold change of Putrescine concentration” value in the experiment on Escherichia coli IAI1 [8] was 1.03 (inactive); in experiment [9] it was 0.987 (inactive). Besides, the “fold change of Cadaverine concentration” value in the experiment with Escherichia coli IAI1 [10] is 1 (inactive); in experiment [11], 0.994 (inactive). Also, in experiment [12], the “fold change of 2-Phenylethylamine concentration” value is 0.799 (inactive).

With `COC(=O)[C@@H]1[C@H]2C[C@H]3c4[nH]c5ccccc5c4CCN3C[C@@H]2CC[C@@H]1O` [Yohimbine hydrochloride] (20 µM), the growth was determined as 1.02 in [1], 1.06 in the experiment with Escherichia coli IAI1 [2], 1.04 in experiment [3] and 0.793 in experiment [4]. In addition, the “fold change of Histamine concentration” value in [5] is 0.982 (inactive). Besides, the “fold change of Tryptamine concentration” value was 1.03 (inactive) in [6] and 1.01 (inactive) in experiment [7]. Further, the “fold change of Putrescine concentration” value in the experiment with Escherichia coli IAI1 [8] was 1.05 (inactive); in [9], 1.01 (inactive). The “fold change of Cadaverine concentration” value with Escherichia coli IAI1 [10] is 0.989 (inactive); in experiment [11], 1.02 (inactive). Besides, the “fold change of 2-Phenylethylamine concentration” value in experiment [12] is 1.01 (inactive).

As to `COc1ccccc1N1CCN(CCCNc2cc(=O)n(C)c(=O)n2C)CC1` [Urapidil hydrochloride] (20 µM), the growth turned out to be 0.984 in experiment [1], 0.934 with Escherichia coli IAI1 [2], 1 in experiment [3] and 0.999 in experiment [4]. Also, the “fold change of Histamine concentration” value in experiment [5] was 0.993 (inactive). The “fold change of Tryptamine concentration” value in experiment [6] was 1.04 (inactive); in experiment [7], 0.977 (inactive). For the same molecule, the “fold change of Putrescine concentration” value with Escherichia coli IAI1 [8] was 0.978 (inactive); in experiment [9], 1.01 (inactive). Moreover, the “fold change of Cadaverine concentration” value is 1.03 (inactive) in the experiment with Escherichia coli IAI1 [10] and 1 (inactive) in experiment [11]. Moreover, the “fold change of 2-Phenylethylamine concentration” value in [12] is 0.971 (inactive).

`Cc1cccc(C)c1OCC(=O)N[C@@H](Cc1ccccc1)[C@@H](O)C[C@H](Cc1ccccc1)NC(=O)[C@H](C(C)C)N1CCCNC1=O` [Lopinavir] (20 µM): the growth in experiment [1] stood at 1.12; in the experiment on Escherichia coli IAI1 [2] it was 1.01; in experiment [3] it was 1.19; in [4], 1.31. Further, in experiment [5], the “fold change of Histamine concentration” value was 0.963 (inactive). For the same molecule, the “fold change of Tryptamine concentration” value is 0.892 (inactive) in experiment [6] and 0.986 (inactive) in experiment [7]. In addition, the “fold change of Putrescine concentration” value in the experiment with Escherichia coli IAI1 [8] is 0.989 (inactive); in experiment [9], 1.04 (inactive). Further, the “fold change of Cadaverine concentration” value (with Escherichia coli IAI1 [10]; in [11]) was 1.02 (inactive) each time. Besides, the “fold change of 2-Phenylethylamine concentration” value in [12] was 0.997 (inactive).

As to `Cc1cc(C(=O)NNCc2ccccc2)no1` [Isocarboxazid] (20 µM), the growth stood at 1.17 in experiment [1], 1.04 in the experiment on Escherichia coli IAI1 [2], 1.18 in [3] and 0.995 in [4]. Also, the “fold change of Histamine concentration” value in experiment [5] is 0.915 (inactive). The “fold change of Tryptamine concentration” value is 1.09 (inactive) in experiment [6] and 1.07 (inactive) in [7]. Moreover, the “fold change of Putrescine concentration” value with Escherichia coli IAI1 [8] was 1.05 (inactive); in experiment [9], 0.987 (inactive). In addition, the “fold change of Cadaverine concentration” value with Escherichia coli IAI1 [10] is 0.983 (inactive); in experiment [11] it was 1.02 (inactive). Also, in [12], the “fold change of 2-Phenylethylamine concentration” value was 1.09 (inactive).

Turning to `N=C(N)NC(=N)NCCc1ccccc1` [Phenformin hydrochloride] (20 µM), the growth in [1] amounted to 0.958; in the experiment with Escherichia coli IAI1 [2] it was 1.01; in experiment [3], 1.07; in [4], 0.756. In experiment [5], the “fold change of Histamine concentration” value is 1 (inactive). Besides, the “fold change of Tryptamine concentration” value in experiment [6] and in experiment [7] was 1.03 (inactive) throughout. In addition, the entries for the “fold change of Putrescine concentration” value (in the experiment on Escherichia coli IAI1 [8]; in [9]) were 0.964 (inactive) and 1 (inactive), respectively. The “fold change of Cadaverine concentration” value in the experiment on Escherichia coli IAI1 [10] was 1.07 (inactive); in experiment [11], 1.01 (inactive). For the same molecule, in experiment [12], the “fold change of 2-Phenylethylamine concentration” value is 1.05 (inactive).

As for `CC(C)NC[C@H](O)COc1cccc2ccccc12` [(S)-(-)-Propranolol hydrochloride] (20 µM), the growth in experiment [1] came to 0.943; in the experiment on Escherichia coli IAI1 [2] it was 1.03; in experiment [3], 1.07; in experiment [4], 1.14. The “fold change of Histamine concentration” value in experiment [5] is 0.885 (inactive). The “fold change of Tryptamine concentration” value in experiment [6] is 1.02 (inactive); in experiment [7], 1 (inactive). Moreover, the results for the “fold change of Putrescine concentration” value (with Escherichia coli IAI1 [8]; in experiment [9]) were 0.986 (inactive) and 0.993 (inactive), respectively. The “fold change of Cadaverine concentration” value in the experiment with Escherichia coli IAI1 [10] was 0.968 (inactive); in [11], 1.01 (inactive). Also, the “fold change of 2-Phenylethylamine concentration” value in [12] was 1.02 (inactive).
